In PubChem BioAssay AID1117319 (Southern Research Institute, 2015):
About 1,500 (0.58%) of roughly 260,000 compounds were called active. Another 5% or so got no clear call; they are omitted.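 Rule for the calls: active = inhibition above a set limit at one or more doses, reproduced on every date tested; inconclusive = results disagree between test dates, or hit never tested in dose response; inactive = the rest.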 The list is a sample of the results. Results with a measured potency or affinity are listed apart.

target: Virion infectivity factor (Human immunodeficiency virus type 1 group M subtype B (isolate BH10)) + Virion infectivity factor (Human immunodeficiency virus type 1 group M subtype B (isolate BRU/LAI)) + Virion infectivity factor (Human immunodeficiency virus type 1 group M subtype B (isolate PCV12)) + Virion infectivity factor (Human immunodeficiency virus type 1 group M subtype B (isolate HXB2)) + DNA dC->dU-editing enzyme APOBEC-3G (Homo sapiens) (UniProt P69720+P69721+P69722+P69723+Q9HC16); experiment: inhibitors of Vif binding to APOBEC3G peptide, primary screen, biochemical, TR-FRET, GST-Vif 1-94, biotin-A3G peptide, dose response retest (AID 1117319); conditions: stronger effect = higher value;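 note: Vif residues 1-94 fused to GST binding biotinylated APOBEC3G peptide 110-148; 0% = full assay without inhibitor and 100% = GST in place of GST-Vif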

inhibition, inactive:
CCCCn1c(O)c(C(CC)=Nc2ccc3c(c2)CCC3)c(=O)[nH]c1=O 7.31%, C=CCn1c(O)c(C(CC)=NCCN2CCOCC2)c(=O)[nH]c1=O 65.5%, COc1ccccc1NC(=O)Cn1cnc2sc(C(=O)Nc3ccc(OC)c(OC)c3)c(C)c2c1=O 0.19%, COc1ccc(S(=O)(=O)N2CCCCCC2)cc1C(=O)N(C)Cc1ccc(F)cc1 4.27%, CCN(CC)S(=O)(=O)c1cccc2cc(C(=O)O)c(O)cc12 -3.16%, C=CCNS(=O)(=O)c1cccc2cc(C(=O)O)c(O)cc12 -0.91%, Cc1ccc(N2C(=O)N(c3ccc(C)cc3)C3CS(=O)(=O)CC32)cc1 (stereo unspecified) -8.71%, C=CCn1c(COc2ccc(F)cc2)nnc1SCC(=O)N1CC(=O)Nc2ccccc21 3.87%, CCOC(=O)c1cc(C)n(Cc2ccccc2)c1C 24.3%, CCOC(=O)c1c(C=O)c(C)n(Cc2ccccc2)c1C 4.84%, Fc1ccc(CNc2nc(-c3ccco3)cc(C(F)(F)F)n2)cc1 9.71%, FC(F)(F)c1cc(-c2ccco2)nc(NCc2ccc(Cl)cc2)n1 3.96%, FC(F)(F)c1cc(-c2ccco2)nc(NCc2ccccc2)n1 15.6%, FC(F)(F)c1cc(-c2ccccc2)nc(NCc2cccnc2)n1 -5.26%, COc1ccc(/C=N/NC(=O)c2cccc([N+](=O)[O-])c2)cc1OS(=O)(=O)c1ccccc1 2.68%, COc1ccc(NC(c2ccccc2)c2ccncc2)cc1 (stereo unspecified) 7.39%, CCC(C)(C)NC(=O)C(c1ccc(C)cc1)N(CCN1CCOCC1)C(=O)CNC(=O)c1cccs1 (stereo unspecified) 2.09%, Cc1c(NC(=O)Cc2noc3ccccc23)cccc1[N+](=O)[O-] -3.42%, CCN(CCCNC(=O)CN(C)S(=O)(=O)c1cccc2nsnc12)c1ccccc1 20.3%, Cc1ccsc1/C=N/n1cnnc1 -12.8%, CCCCC(=O)N/N=C/c1sccc1C -0.53%, O=Cc1ccc(-c2cccs2)s1 -3.47%, CC(=O)c1ccc(-c2cccs2)s1 2.24%, CCOC(=O)c1[nH]c(C)c(C(=O)N(CC)CC)c1C 4.43%, CC(=O)NS(=O)(=O)c1ccc(NC(=O)c2ccc(-n3nc(C)cc3C)cc2)cc1 0.12%, CCOC(=O)C1CCN(C(=O)COC(=O)c2cc(-c3cccs3)nn2-c2ccccc2)CC1 -3.24%
